697 NFkB inh – inhibitors of PMA/ionomycin-induced NF-kB reporter, 697 cells, primary screen, B-cell NF-kB inhibitor project, cell-based, luminescence, uHTS; 330,000 compounds, 0.33% hits; inhibition, % at 4 µM; 697 B-cell NF-kB luciferase reporter, 16 h; AID 435022, 2010; in the data active means inhibition above about 35%
Beta cell apopt – inhibitors of cytokine-induced beta cell apoptosis, primary screen, luminescence. INS-1E cytokine-induced death, ATP luminescence, 48 h; percent of positive-control rescue, neutral wells zero. protection from apoptosis, % (concentration not given with the values). 300,000 compounds, 0.8% hits;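 active means Every replicate reaches about 75%, or at least half do and their mean reaches it too, limit read from the data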;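 further: 0% = cytokine-treated negative control wells and 100% = positive control rescue; higher means more ATP so stronger rescue from cytokine killing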
Jurkat NFkB inh – inhibitors of induced NF-kB luciferase reporter, primary screen, TCR NF-kB activation inhibitor project, cell-based, luminescence, uHTS | Jurkat, PMA/ionomycin-induced NF-kB luciferase reporter | inhibition, % at 4 µM | 330,000 compounds, 0.53% hits | AID 435003, 2010; in the data active means inhibition above about 50%
Gli-Sufu antag – Gli-Sufu pathway antagonists, primary screen, luciferase luminescence, Sufu-KO-LIGHT cells, uHTS; inhibition, % at 5 µM; Sufu-KO-LIGHT fibroblasts, Gli luciferase reporter luminescence; 340,000 compounds, 0.74% hits; AID 588413, 2011;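 active means inhibition above about 55%, limit read from the data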;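 further: 0% = DMSO-treated cells and 100% = wells with medium but no cells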
CSC inhib – cancer stem cell viability inhibitors, primary screen, luminescence; cancer stem cell-like cells viability; inhibition, % at 7.5 µM; 300,000 compounds, 1.1% hits; in the data active means inhibition above about 75%; tested in HMLE shEcad cells
Mdm2-MdmX inh – inhibitors of human Mdm2-MdmX association, primary screen, cell-based, luminescence, split luciferase, SaOS-2, uHTS. Protein Mdm4 (Homo sapiens) + E3 ubiquitin-protein ligase Mdm2 (Homo sapiens), …. SaOS-2 split-luciferase Mdm2/MdmX complementation. inhibition, % at 8 µM. 330,000 compounds, 3% hits. AID 485346, 2010;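 active means inhibition of at least 50% at 8 µM in the primary screen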
Target sequence (O15151 whole entry, looked up): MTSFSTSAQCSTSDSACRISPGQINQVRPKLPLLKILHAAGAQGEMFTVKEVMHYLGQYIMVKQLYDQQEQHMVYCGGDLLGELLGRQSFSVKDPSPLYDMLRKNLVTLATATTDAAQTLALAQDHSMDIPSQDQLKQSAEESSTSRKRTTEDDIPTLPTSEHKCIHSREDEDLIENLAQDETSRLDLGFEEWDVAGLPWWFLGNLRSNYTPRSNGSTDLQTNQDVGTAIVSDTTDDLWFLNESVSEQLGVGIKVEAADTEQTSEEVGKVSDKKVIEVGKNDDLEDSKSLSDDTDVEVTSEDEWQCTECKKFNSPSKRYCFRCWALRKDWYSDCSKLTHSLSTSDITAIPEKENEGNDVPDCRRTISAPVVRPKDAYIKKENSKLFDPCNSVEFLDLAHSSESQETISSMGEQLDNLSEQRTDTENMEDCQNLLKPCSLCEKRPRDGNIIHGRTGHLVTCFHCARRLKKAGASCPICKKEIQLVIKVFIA
Target sequence (Q00987 whole entry, looked up): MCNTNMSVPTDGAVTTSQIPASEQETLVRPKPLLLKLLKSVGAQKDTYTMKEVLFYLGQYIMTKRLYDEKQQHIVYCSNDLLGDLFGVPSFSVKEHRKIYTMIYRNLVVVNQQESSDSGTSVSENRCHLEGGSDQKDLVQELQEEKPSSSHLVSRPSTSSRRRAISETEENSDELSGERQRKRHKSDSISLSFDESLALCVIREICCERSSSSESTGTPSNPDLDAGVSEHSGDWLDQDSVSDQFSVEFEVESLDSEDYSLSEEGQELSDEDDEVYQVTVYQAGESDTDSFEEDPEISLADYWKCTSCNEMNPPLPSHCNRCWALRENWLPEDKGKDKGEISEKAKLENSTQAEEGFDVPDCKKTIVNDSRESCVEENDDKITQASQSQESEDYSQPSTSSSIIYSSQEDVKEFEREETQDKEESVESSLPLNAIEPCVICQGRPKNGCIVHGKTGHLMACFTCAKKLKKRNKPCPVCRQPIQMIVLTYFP
Mdm2-MdmX conf – Mdm2-MdmX complex disruptors, retested hits, confirmation, luminescence, single concentration; inhibition, % at 8 µM; shares compounds with Mdm2-MdmX inh; Mdm2-MdmX binding, luminescent assay; 10,000 compounds, 55% hits; in the data active means inhibition above about 40%
FLuc counter – full-length luciferase signal inhibition, confirmation, counter-screen for Mdm2/MdmX interaction inhibitor project, cell-based, single concentration, SaOS-2. shares compounds with Mdm2-MdmX inh. SaOS-2 full-length luciferase counterscreen, luminescence. inhibition, % at 8 µM. 6,200 compounds, 77% hits. AID 504607, 2011;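 active means mean inhibition at 8 µM reaching about 37%, which flags the compound as non-specific, limit read from the data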;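 further: p53-null SaOS-2 cells with luciferase driven by a doxycycline-inducible promoter; compound on cells about two nights before reading with doxycycline added after day one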
* = called active by the depositor; / = not tested or not shown; + = active, no number. This is a sample that favours compounds with a hit; in the whole collection about 4.5% have one here.

SMILES	697 NFkB inh	Beta cell apopt	Jurkat NFkB inh	Gli-Sufu antag	CSC inhib	Mdm2-MdmX inh	Mdm2-MdmX conf	others
O=C(CC1Sc2ccccc2NC1=O)NNc1ccc(F)cc1 (stereo not drawn)	/	/	/	4	/	/	/
Cc1ccc(-c2nc3ccccc3s2)cc1NC(=S)NC(=O)c1cccc2ccccc12	-119	-3	-116	-11	48	99*	-6
CCOc1cc([N+](=O)[O-])cc(/C=N/NC(=O)c2c(-c3ccccc3)noc2C)c1O	14	4	1	4	8	57*	21
CCc1cc(S(=O)(=O)N2CCN(C(=O)c3ccco3)CC2)ccc1OC	5	-1	1	-6	9	-5	/
CC(=O)c1c(C)[nH]c(C(=O)OCc2nnc(-c3ccc([N+](=O)[O-])cc3)o2)c1C	-3	-8	-1	7	3	53*	26
C/C=C(\C)C(=O)NCCN1C2=NC[C@H](Cc3ccccc3)N2C[C@H]1Cc1ccc(O)cc1	17	-5	-1	2	-12	15	/
CC(C)=CCc1c(O)cc2oc3c(CC=C(C)C)c(O)c(O)c(CC=C(C)C)c3c(=O)c2c1O	-43	/	-7	28	3	100*	43*	FLuc counter=47*
OC(COc1ccccc1)CN1CCCCC1 (stereo not drawn)	/	/	/	8	/	/	/
Cc1c(CN2CCC(CO)(Cc3cccc(C(F)(F)F)c3)CC2)c2ccccc2n1C	15	7	1	24	/	68*	42*	FLuc counter=71*
O=C1CSC(=S)N1Nc1ccccc1	/	/	/	-10	/	/	/
CC(=O)c1c(C)[nH]c(C(=O)Nc2cccc(S(=O)(=O)N(C)C)c2)c1C	20	/	-20	5	7	38	/
Cc1cc(NC(=O)COc2ccc3ccccc3c2)no1	-11	-6	-23	-18	-9	-29	/
COc1ccccc1OC(C)C(=O)Nc1nc(-c2ccc(S(=O)(=O)N3CCOCC3)cc2)cs1 (stereo not drawn)	-49	0	-8	19	8	23	/
CC(=O)Nc1ccc(S(=O)(=O)N2CCN(Cc3csc(C)n3)CC2)cc1	20	-2	7	-5	-7	7	/
COc1ccccc1C1c2[nH]c3ccccc3c2C[C@H]2C(=O)N(C3CCN(Cc4ccccc4)CC3)CC(=O)N12 (stereo partly drawn)	18	7	2	14	-3	54*	38	FLuc counter=90*
CC(O)/C=C/c1ccc2ccccc2n1 (stereo not drawn)	12	-11	-8	-4	15	60*	22
Cc1ccc(NC(=O)c2ccccc2NS(=O)(=O)c2ccc(Cl)s2)cc1S(=O)(=O)N1CCOCC1	-30	/	12	18	/	66*	45*	FLuc counter=52*
CCOc1cc(CNCCO)cc(Br)c1OCc1ccccc1Cl	-12	38	38	13	-18	68*	34
COc1cccc2cc(C(=O)Nc3cc(C)cc(C)c3)/c(=N/NS(=O)(=O)c3ccccc3)oc12	8	-3	2	1	-9	78*	8
O=[N+]([O-])CC(c1ccccc1)c1c[nH]c2ccccc12 (stereo not drawn)	-40	2	20	0	69	34	/
CC(Sc1nc2ccccc2c(=O)n1CC1CCCO1)C(=O)N(C)Cc1ccccc1 (stereo not drawn)	-19	-2	-2	8	4	10	/

Bioassay records: PubChem, several laboratories
